Bioassay records deposited in PubChem by National Center for Advancing Translational Sciences (NCATS).
Hits are enriched below; roughly 5.7% of the tested compounds scored in any of these assays.
Nrf2 inh: inhibitors of Nrf2 signaling | A549 ARE-Fluc reporter, luciferase luminescence, 18-24 h | Potency, µM (highest dose often 46 µM), for the others: at the highest dose activity change, negative = inhibition, usual class: inhibitors | hit rate 2.1% among 360,000; note: potency is the fitted concentration of half-maximal effect; nearly all actives have a fitted effect of over 60% in size
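Cells were seeded and rested 2 h, then exposed to compounds for 18-24 h. CellTiter-Fluor was read first as a viability measure. BugLite was added 15 min before the final luminescent read of ARE-luciferase activity in A549 cells.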
KB-3-1 cytotox: KB-3-1 parental cell cytotoxicity; KB-3-1 viability, CellTiter-Glo ATP luminescence, 72 h; Potency, µM (top dose mostly 46.1 µM), actives largely listed as cytotoxic; hit rate 1.4% among 400,000; AID 1347075; note: potency is the fitted concentration of half-maximal effect; nearly all actives have a fitted effect of over 60% in size
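Multi-concentration cytotoxicity screen in KB-3-1 cells grown in DMEM lacking phenol red with 10% FBS. After 72 h at 37 °C with compound, ATP-dependent luminescence was recorded.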
KB-V1 cytotox: KB-V1 MDR subline cytotoxicity; KB-V1 MDR cells viability, CellTiter-Glo, 72 h; Potency, µM (doses to about 46.1 µM), actives largely listed as cytotoxic; hit rate 3.4% among 400,000; AID 1347076; note: potency is the fitted concentration of half-maximal effect; nearly all actives have a fitted effect of over 60% in size
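KB-V1 cells (P-gp-expressing MDR subline of KB-3-1) in phenol-red-free DMEM with 10% FBS were exposed to library compounds over a concentration series for 72 h at 37 degrees C. Viability read by CellTiter-Glo luminescence; concentration-effect curves fitted after normalization.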
A549 viability: A549 cytotoxicity, counter-screen for Nrf2 inhibitors. A549 ARE-Fluc cells, CellTiter-Fluor viability, 18-24 h. Potency, µM (top dose mostly 46 µM), for the others: at the top dose activity change, negative = cytotoxicity, most hits filed as inhibitors. hit rate 0.16% among 390,000. AID 504648; note: potency is the fitted concentration of half-maximal effect
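A549 ARE_Fluc cells in 5% FBS OPTI-MEM were exposed to compounds in concentration-response for 18-24 h at 37 deg C. Viability was read by CellTiter-Fluor fluorescence (Ex 405/Em 525) after 30 min, before the luciferase read.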
PI4K2A block: inhibitors of human PI4K2A; purified PI4K2A, ADP-Glo luminescence, 1 h; stronger effect = lower value; hit rate 0.13% among 420,000; Q9BTU6; activity change, negative = inhibition, % at 76.9 µM; in the data active = activity change below about -50%; inconclusive = mostly about -30% to -49%;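 note: -100% = wells without enzyme as full effect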
Target sequence (Q9BTU6 whole entry, looked up): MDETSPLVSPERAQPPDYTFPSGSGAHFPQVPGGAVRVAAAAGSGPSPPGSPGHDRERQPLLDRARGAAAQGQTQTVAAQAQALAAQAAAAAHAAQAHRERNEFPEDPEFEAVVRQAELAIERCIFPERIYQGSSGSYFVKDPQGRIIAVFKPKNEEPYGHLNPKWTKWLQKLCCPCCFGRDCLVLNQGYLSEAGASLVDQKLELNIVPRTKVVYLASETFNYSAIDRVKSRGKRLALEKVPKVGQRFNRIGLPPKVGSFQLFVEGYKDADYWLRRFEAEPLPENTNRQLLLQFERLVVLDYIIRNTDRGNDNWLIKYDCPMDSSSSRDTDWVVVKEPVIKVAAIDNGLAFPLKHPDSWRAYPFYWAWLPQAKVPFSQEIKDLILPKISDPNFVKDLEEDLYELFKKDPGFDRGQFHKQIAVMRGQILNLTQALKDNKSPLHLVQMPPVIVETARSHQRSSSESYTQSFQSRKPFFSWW
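PI4K2A activity was measured by ADP-Glo luminescence: enzyme (4 ug/mL stock) and phosphatidylinositol (1.2 mM stock) in Tris pH 7.5/MgCl2/EGTA/Triton X-100 buffer were reacted with ATP (300 microM stock) for one hour at ambient temperature.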
Giardia kill: kills Giardia lamblia. Giardia lamblia trophozoite viability. hit rate 0.15% among 340,000. activity change, % at 7.66 µM, hits read low. AID 540267; in the data active = activity change below about -80%; inconclusive = between about -30% and that limit;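 note: parasites exposed to compound for two days anaerobically before the ATP read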
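Viability, read as ATP luminescence: trophozoites at 100 cells/well, compound added, 48 hrs anaerobic at 37 deg C, then 15-30 min room-temperature development before reading.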
Active calls of the source: *; i = inactive; u = inconclusive; x = no result shown. Unless noted, calls come from the whole dose curve; as a rule, active = well fitted curve in the direction sought with a large enough effect; inconclusive = small, poorly fitted or top-dose-only effect, or another doubt; inactive = no such curve, though single readings can be large; an effect the other way counts as inactive or inconclusive. Unless noted, % is set by controls: 0 for no effect and ±100 for the full control effect.

SMILES	Nrf2 inh	KB-3-1 cytotox	KB-V1 cytotox	A549 viability	PI4K2A block	Giardia kill
Cc1nn(Cc2ccccc2)c(Cl)c1C(=O)OCc1nnc(-c2ccccc2)o1	-26%	i	7.3µM*	-8%	4	12
Cc1ccccc1C(=O)N1CCN(c2ccc([N+](=O)[O-])c(NCc3cccnc3)c2)CC1	u	i	4.1µM*	-13%	1	0
Cn1cc(Cl)c(C(=O)Nc2nc3ccccc3s2)n1	u	i	18µM*	27%	-7	-26
CNc1ccccc1C(C)(C)c1cc(-c2ccc(F)cc2)no1	8.2µM*	8.2µM*	u	-15%	1	-16
NC(=S)N/N=C/c1ccc(-c2cc(Cl)ccc2Cl)o1	-19%	i	7.3µM*	-14%	12	-8
Cc1ccc(C(=O)Nc2ccc(Cl)cn2)cc1S(=O)(=O)N1CCOCC1	6%	i	u	-6%	3	-1
CCCCn1c(C)csc1=Nc1cccnc1	u	i	i	8%	0	4
O=C(c1ccc(Cl)cc1)c1ccc(OCC(=O)N2CCOCC2)cc1	u	i	18µM*	-3%	-5	-8
CCOc1cc2sc(N3CCC(C(=O)Nc4ccccc4Cl)CC3)nc2cc1Br	u	i	i	-6%	-1	x
O=C(Nc1ccc(F)cc1F)c1sccc1SCc1cccc(C(F)(F)F)c1	-12%	i	16µM*	u	0	9
Fc1ccc2[nH]c3c(NCc4ccccc4)ncnc3c2c1	18µM*	u	i	-14%	6	6
CCN(CC)S(=O)(=O)c1ccc(C)c(NC(=O)CNc2cccc(S(=O)(=O)N3CCOCC3)c2)c1	u	i	i	-4%	-1	18
CNC(=O)/C(C#N)=C/c1c(N(Cc2ccccc2)Cc2ccccc2)nc2ccccn2c1=O	u	i	2.6µM*	23µM*	4	-3
CCCc1cc2c(c(NC(C)=O)n1)c(=O)oc1ccccc12	0%	i	13µM*	u	-6	9
CCOC(=O)CCCc1ccc(/C(C)=N/NC(N)=S)cc1	-17%	u	8.2µM*	1%	-4	-12
Cc1ccc(-n2ncc3c(NCCC4=CCCCC4)ncnc32)cc1	x	i	i	5%	5	x
CN(Cc1nc(-c2ccncc2)no1)S(=O)(=O)c1ccc(Br)cc1	u	i	15µM*	-11%	0	-9
CSc1nc(N2CCOCC2)c2c(c1C#N)CC(C)(C)OC2	u	u	9.2µM*	2%	-2	-9
COc1ccc(CNC(=O)CSCc2ccc(C)cc2)c(OC)c1	x	x	x	16%	-8	x
COC(=O)[C@]1(CNC(=O)c2cc(F)ccc2F)CC(=O)N(C)[C@@H]1c1ccccc1	x	x	x	x	2	x
O=C(Nc1noc2ccccc12)c1ccc(F)cc1	u	x	x	1%	-56*	x
CC(C)(C)OC(=O)n1ccc2ccc(-c3ccc4cc[nH]c4c3)cc21	x	x	x	x	3	x
CCN(CC(=O)Nc1c(C(=O)OC)[nH]c2ccc(Cl)cc12)c1ccc2c(c1)OCO2	u	i	u	-20%	3	-28
O=C(Nc1nc2ncccn2c1-c1ccc(F)cc1)c1ccccc1	x	x	x	x	-5	x
